Assays:
Details in all cases: concentration: 1 μM, replicates: in singlicate; n = 1
TIE2 = tested on: T1, TIE2
T1 construct: gene TEK

TLK1 = tested on: TLK1
TLK2 = tested on: TLK2
TNIK = tested on: TNIK
TNK1 = tested on: TNK1
TNK2 = tested on: TNK2
TNNI3K = tested on: TNNI3K
TRKA = tested on: T2, TRKA
T2 construct: gene NTRK1

TRKB = tested on: TRKB
TRKC = tested on: T3, TRKC
T3 construct: gene NTRK3
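Note: KINOMEscan kinase panel screen.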

Row | Compound | %Inh (TIE2) [%] | %Inh (TLK1) [%] | %Inh (TLK2) [%] | %Inh (TNIK) [%] | %Inh (TNK1) [%] | %Inh (TNK2) [%] | %Inh (TNNI3K) [%] | %Inh (TRKA) [%] | %Inh (TRKB) [%] | %Inh (TRKC) [%]
1 | COc1cc(Nc2nccc(N3CCC(NC(=O)C4COc5ccccc5O4)C3)n2)cc(OC)c1OC (stereo not shown) [GSK1379761] | 0 | 8 | 0 | 0 | 28 | 6 | 0 | 77 | 31 | 61
2 | Cc1nc(N(C)[C@H]2CN(C(=O)CC#N)CC[C@H]2C)c2cc[nH]c2n1 | 3 | 3 | 7 | 0 | 3 | 11 | 0 | 17 | 0 | 0
3 | Nc1ncnc2c1ncn2-c1ccc(Cl)cc1 [AH2635] | 0 | 0 | 0 | 0 | 0 | 0 | 0 | 14 | 0 | 16
4 | COc1ccc(-c2cc3c(C)nc(N)nc3n([C@H]3CC[C@H](O)CC3)c2=O)cn1 | 0 | 0 | 0 | 0 | 0 | 0 | 0 | 0 | 0 | 0
